Measurements from article PMC4336329 (PLoS ONE, 2015).
Among all 310,000 compounds or so, about 14,000 (4.5%) showed an effect of 50% or more. Effects have a minus sign here. The entries come from a sample that favours strong results as a whole.

What follows are compounds tested against human ether-à-go-go-related gene (hERG) potassium channel (human, UniProt Q12809) (assay: primary screen, population patch clamp on CHO cells stably expressing hERG; higher = less effect of the substance).
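Note: peak tail current of the secondary pulse compared with the same well before compound.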

Chain of human ether-à-go-go-related gene (hERG) potassium channel (Q12809 whole entry, looked up): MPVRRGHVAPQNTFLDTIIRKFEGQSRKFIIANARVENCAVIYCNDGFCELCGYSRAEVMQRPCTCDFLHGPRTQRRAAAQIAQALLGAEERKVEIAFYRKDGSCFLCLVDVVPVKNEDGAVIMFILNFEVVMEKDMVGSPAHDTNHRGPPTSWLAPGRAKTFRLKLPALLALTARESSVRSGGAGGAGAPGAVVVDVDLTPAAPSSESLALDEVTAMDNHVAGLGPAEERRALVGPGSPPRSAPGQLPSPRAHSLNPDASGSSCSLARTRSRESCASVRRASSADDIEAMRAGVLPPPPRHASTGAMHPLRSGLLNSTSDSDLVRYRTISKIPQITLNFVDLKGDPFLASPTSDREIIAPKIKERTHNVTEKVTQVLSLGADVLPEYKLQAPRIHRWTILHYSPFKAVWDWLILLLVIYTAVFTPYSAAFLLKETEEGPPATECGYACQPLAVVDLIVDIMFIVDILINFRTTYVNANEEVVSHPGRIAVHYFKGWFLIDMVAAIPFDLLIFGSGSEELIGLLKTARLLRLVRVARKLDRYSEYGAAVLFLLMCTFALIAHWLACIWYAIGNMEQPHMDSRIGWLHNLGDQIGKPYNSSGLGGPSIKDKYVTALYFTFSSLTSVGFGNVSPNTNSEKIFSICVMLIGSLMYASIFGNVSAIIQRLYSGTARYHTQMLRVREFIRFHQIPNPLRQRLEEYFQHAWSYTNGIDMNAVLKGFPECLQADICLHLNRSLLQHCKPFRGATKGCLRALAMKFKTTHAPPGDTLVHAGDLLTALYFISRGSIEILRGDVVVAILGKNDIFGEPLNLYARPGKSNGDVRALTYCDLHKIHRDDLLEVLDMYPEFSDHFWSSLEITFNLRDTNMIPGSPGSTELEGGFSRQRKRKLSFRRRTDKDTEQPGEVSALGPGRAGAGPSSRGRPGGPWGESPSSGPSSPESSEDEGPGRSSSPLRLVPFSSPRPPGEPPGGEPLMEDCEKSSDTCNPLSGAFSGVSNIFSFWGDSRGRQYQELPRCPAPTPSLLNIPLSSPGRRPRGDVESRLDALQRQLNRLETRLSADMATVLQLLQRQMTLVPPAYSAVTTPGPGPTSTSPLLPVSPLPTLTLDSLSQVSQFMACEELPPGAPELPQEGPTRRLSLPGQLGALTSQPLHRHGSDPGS

In order of falling “hERG current change (%, negative = inhibition) at 10uM” value:
1. CCOC(=O)c1c(NC(=O)COC(=O)CCOc2ccccc2C)sc(C(=O)NC)c1C  20.1%
2. COc1ccc(/C=N/Nc2nnc(Cc3ccc(OC)c(OC)c3)c(=O)[nH]2)cc1OC  18.9%
3. CCOc1ccc(NC(=O)Nc2ccon2)cc1  16.7%
4. CN(Cc1ccccc1)C(=O)C1CCN(S(C)(=O)=O)CC1  16.1%
5. Cc1ccc(-n2c(=O)[nH]c3c(C(N)=O)nc(-c4ccc(C)o4)nc32)cc1  14.7%
6. COc1ccc(-c2cc(C(=O)Nc3ccccc3O)c3ccccc3n2)cc1  13.1%
7. Cc1cnc(C(=O)OCC(=O)Nc2c(Cl)cc(Cl)cc2Cl)cn1  12.7%
8. CC(NC(=O)C1CCN(S(=O)(=O)c2cc([N+](=O)[O-])ccc2Cl)CC1)c1ccccc1 (stereo not shown)  11.5%
9. Oc1ccc(N=Nc2n[nH]c(-c3ccccc3)n2)cc1  9.94%
10. Cc1ccc(NC(=O)N2CCN(C(=O)C3CCCO3)CC2)cc1 (stereo not shown)  9.64%
11. O=C(COC(=O)C1CC1)Nc1ncc(Cl)cc1Cl  8.23%
12. Cc1cc(O)c(C(C[N+](=O)[O-])c2ccc(Cl)cc2Cl)c(=O)o1 (stereo not shown)  6.51%
13. CC(=O)Nc1ccc(NC(=O)c2ccc([N+](=O)[O-])cc2Cl)cc1  6.15%
14. O=C(COC(=O)C1CCCC1)Nc1ncc(Cl)cc1Cl  5.91%
15. O=C(CCCNS(=O)(=O)c1cccc2nsnc12)NCCc1ccccc1  5.61%
16. CCCCc1cc2c(cc1NC(=O)CN1CCCCC1)OCCO2.Cl  3.82%
17. Cc1oc2ccc(Br)cc2c(=O)c1-c1nn[nH]n1  3.71%
18. Cc1ccc(/C=C/C(=O)OCC(=O)Nc2ccc3[nH]c(=O)[nH]c3c2)o1  2.52%
19. CC/C(CC(c1ccccc1)c1c(O)c2ccccc2oc1=O)=N\NC(N)=S (stereo not shown)  2.2%
20. CCOc1ccccc1CNC(=O)C1CCC(=O)N1C(C)C (stereo not shown)  1.56%
21. CCC(C)NC(=O)C1CCN(S(=O)(=O)c2cc([N+](=O)[O-])ccc2Cl)CC1 (stereo not shown)  -0.184%
22. CC(=O)NC(Cc1cc(C)ccc1C)C(=O)N1CCN(C(=O)c2ccccc2Br)CC1 (stereo not shown)  -0.358%
23. CC(C)(C)NC(=O)NC(=O)CSc1nnc2ccccn12  -2.98%
24. COc1ccccc1OCC(=O)Nc1ncc(C)s1  -6.77%
25. O=C(NCc1ccccc1)C1CCN(S(=O)(=O)c2cc([N+](=O)[O-])ccc2Cl)CC1  -7.61%
26. Cc1cccc(NC(=O)c2cccc(N3C(=O)C4C5CCC(C5)C4C3=O)c2)c1C (stereo not shown)  -7.75%
27. COc1ccc(/C=N/Nc2nnc(Cc3ccccc3)c(=O)[nH]2)cc1  -15.1%
28. CCOC(=O)N1CCN(C(=O)COc2cc(=O)n(CC)c3ccccc23)CC1  -17%
29. Cc1ccc(S(=O)(=O)Oc2cccc(N3C(=O)C4CC=CCC4C3=O)c2)cc1 (stereo not shown)  -17.3%
30. CCOC(=O)CSc1ncc(-c2cccc(Cl)c2)cn1  -17.4%
31. CC1CCN(S(=O)(=O)c2cc([N+](=O)[O-])ccc2Cl)CC1  -24%
32. O=C(NC1CC1)C1CCN(S(=O)(=O)c2cc([N+](=O)[O-])ccc2Cl)CC1  -28%
33. CC(=O)NC(Cc1cc(C)ccc1C)C(=O)N1CCN(C(=O)c2ccc([N+](=O)[O-])cc2)CC1 (stereo not shown)  -30.2%
34. Cc1c(-c2ccncc2)oc2ccc(Br)cc2c1=O  -41.2%
35. Cc1cccc(C(=O)NC2CCN(C(=S)NCc3ccco3)CC2)c1  -46.7%
36. CC(=O)COC(=O)C1CCN(S(=O)(=O)c2cc([N+](=O)[O-])ccc2Cl)CC1  -51.8%
37. Cc1c(-c2cc[n+]([O-])cc2)oc2ccc(Br)cc2c1=O  -54.2%
38. CN(Cc1ccccc1)C(=O)C1CCN(S(=O)(=O)c2cc([N+](=O)[O-])ccc2Cl)CC1  -54.6%
39. O=C(COC(=O)C1CCN(S(=O)(=O)c2cc([N+](=O)[O-])ccc2Cl)CC1)Nc1ncc(Cl)cc1Cl  -57.6%
40. O=C(NCc1ccc(Cl)cc1)C1CCN(S(=O)(=O)c2cc([N+](=O)[O-])ccc2Cl)CC1  -59%
41. COc1ccc(/C=N/Nc2nnc(Cc3ccccc3)c(=O)[nH]2)cc1OC  -61.4%
42. CC(=O)NC(Cc1cc(C)ccc1C)C(=O)N1CCN(C(=O)c2ccc(Br)cc2)CC1 (stereo not shown)  -71.8%
43. CCC(C)NS(=O)(=O)c1ccc(NC(=O)c2ccc([N+](=O)[O-])cc2Cl)cc1 (stereo not shown)  -88.7%
